PubChem BioAssay (EPA / NIEHS)
Results filed as inconclusive are left out. The source made the active and inactive calls. The calls were made as follows, unless noted: active = hit-call score of the fitted dose curve at least 0.9, where 1 is the maximum; inactive = score below 0.9.

Assays:
[1] = target: Estrogen receptor (Homo sapiens) (UniProt P03372); test: CCTE_Deisenroth_AIME_384WELL_LUC_Active: CCTE's 384-well Estrogen Receptor Transactivation Assay with AIME metabolic competence (ERTA luciferase; metabolism positive), Deisenroth Lab (AID 2284030; active = hit-call score of the fitted dose curve at least 0.9, where 1 is the maximum)
Method in brief: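 Chemicals (10-point, 0.002-200 uM) were first incubated 2 hours with alginate-immobilized induced male Sprague Dawley rat liver S9. The conditioned medium was then applied to VM7Luc4E2 cells for 24 hours, with ER luciferase induction read by luminescence relative to 17beta-estradiol.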

[2] = CCTE_Shafer_MEA_dev_firing_rate_mean: CCTE's Neural Network Formation Assay for Mean Firing Rate, Shafer Lab (AID 2284031)
Method in brief: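 Steps: seed rat cortical cells (1.5 x 10^5/well) with laminin on PEI-coated MEA; dose day 0; record DIV 5/7/9/12, full media and compound exchange after DIV 5 and 9 recordings; compute well-mean firing rate AUC.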

[3] = CCTE_Shafer_MEA_dev_per_burst_spike_percent: CCTE's Neural Network Formation Assay for Percent of Spikes in a Burst, Shafer Lab (AID 2284032)
Method in brief: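 Value is trapezoidal AUC over recordings on days 5, 7, 9 and 12 of the well-mean fraction of spikes falling in single-electrode bursts; rat cortical cultures exposed continuously from plating, treatment renewed DIV 5 and 9, fitted downward against DMSO.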

[4] = target: Estrogen receptor (Homo sapiens) (UniProt P03372); test: CCTE_Deisenroth_AIME_384WELL_LUC_Inactive: CCTE's 384-well Estrogen Receptor Transactivation Assay without AIME metabolic competence (ERTA luciferase; metabolism negative), Deisenroth Lab (AID 2284038; active = hit-call score of the fitted dose curve at least 0.9, where 1 is the maximum;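 also: VM7Luc4E2 breast cells given medium preincubated 2 h with S9-free microspheres; hits raise estrogen receptor luciferase signal so potencies reflect agonists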)
Method in brief: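 VM7Luc4E2 ER transactivation, luciferase bioluminescence after 24 h, using medium pre-incubated 2 h with S9-free alginate microspheres. Concentrations 0.002–200 uM; gain of signal fitted relative to 17beta-estradiol.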

[5] = CCTE_Deisenroth_AIME_384WELL_CTox_Inactive: Cytotoxicity Assessment (CTOX) in CCTE's 384-well Estrogen Receptor Transactivation Assay without AIME metabolic competence (metabolism negative), Deisenroth Lab (AID 2284039; active = hit-call score of the fitted dose curve at least 0.9, where 1 is the maximum;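 also: cell viability via live-cell protease substrate cleaved to fluorescent probe; cells exposed 24 h to medium preincubated 2 h with alginate-water beads without S9; loss of fluorescence signal means loss of viability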)
Method in brief: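 VM7Luc4E2 cells, metabolism-negative arm: test chemicals (0.002–200 uM, 10 points) pre-incubated 2 h with alginate-water microspheres, then medium transferred to cells for 24 h. Viability read as protease-substrate cleavage to fluorescent probe; loss-of-signal, bidirectional fitting.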

[6] = CCTE_Shafer_MEA_dev_active_electrodes_number: CCTE's Neural Network Formation Assay for Number of Active Electrodes, Shafer Lab (AID 2284040; active = hit-call score of the fitted dose curve at least 0.9, where 1 is the maximum)
Method in brief: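 Counts electrodes per well firing at least 5 spikes/min, recorded on days 5, 7, 9 and 12 in rat cortical cultures dosed continuously from plating (treatment refreshed DIV 5, 9). Value is the area under the curve over recordings, fitted downward relative to DMSO.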

[7] = target: Estrogen receptor (Homo sapiens) (UniProt P03372); test: CCTE_Deisenroth_AIME_384WELL_LUC_Shift: CCTE's 384-well Estrogen Receptor Transactivation Assay with AIME metabolic competence data shift (ERTA luciferase; difference in metabolism positive and negative), Deisenroth Lab (AID 2284041);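 also: shift is response with S9 minus without S9 so positive means metabolism raised ER signal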
Method in brief: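 Chemicals (0.002–200 uM, 10 points) pre-incubated 2 h with alginate-encapsulated induced male Sprague Dawley rat liver S9 or S9-free, then medium applied 24 h to VM7Luc4E2 cells; luciferase. Endpoint is per-concentration difference, S9-positive minus negative.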

[8] = CCTE_Shafer_MEA_dev_burst_rate: CCTE's Neural Network Formation Assay for Burst Rate, Shafer Lab (AID 2284042)
Method in brief: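 Primary rat cortical neurons on PEI-coated 48-well MEA plates (laminin added with cells at plating) (16 electrodes/well), exposed from plating to day 12, dosing renewed at DIV 5 and 9. Burst rate averaged over active electrodes, recorded DIV 5, 7, 9, 12, summarized as AUC; loss versus DMSO.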

[9] = CCTE_Shafer_MEA_dev_bursting_electrodes_number: CCTE's Neural Network Formation Assay for Number of Bursting Electrodes, Shafer Lab (AID 2284043; active = hit-call score of the fitted dose curve at least 0.9, where 1 is the maximum)
Method in brief: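 Rat cortical primary neurons, 48-well MEA, 16 electrodes/well; dosing DIV 0–12, re-dosed with full media change DIV 5, 9. Recordings DIV 5/7/9/12, AxIS adaptive spike detector; bursting electrode = ≥1 burst/2 min. AUC across days; loss of signal vs DMSO.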

[10] = CCTE_Shafer_MEA_dev_per_burst_interspike_interval: CCTE's Neural Network Formation Assay for Burst Interspike Interval, Shafer Lab (AID 2284044)
Method in brief: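 Primary rat cortical neurons on 48-well MEA plates, exposed from day 0 through day 12, treatment renewed at DIV 5 and 9. Within-burst interspike interval recorded days 5, 7, 9, 12, well-averaged, summarised as AUC; negative fit versus DMSO.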

[11] = CCTE_Shafer_MEA_dev_burst_duration_mean: CCTE's Neural Network Formation Assay for Mean Burst Duration, Shafer Lab (AID 2284045)
Method in brief: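 Rat cortical cultures, 1.5 x 10^5 cells/well with laminin drop; continuous dosing days 0–12, media plus treatment refreshed DIV 5, 9. AxIS adaptive spike detection; mean single-electrode burst duration, AUC over four recordings, negative direction vs DMSO.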

[12] = CCTE_Shafer_MEA_dev_interburst_interval_mean: CCTE's Neural Network Formation Assay for Mean Interburst Interval, Shafer Lab (AID 2284046);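 also: well-mean interburst interval of bursting electrodes as AUC over four recording days; curve fitted for decrease in interburst interval relative to DMSO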
Method in brief: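 Recordings on days 5, 7, 9 and 12 give well-mean interburst interval across actively bursting electrodes, summarized as area under the curve. Cultures: rat cortical neurons, continuous exposure from day 0, compound renewed at feeds; decrease analyzed versus DMSO.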

[13] = CCTE_Shafer_MEA_dev_inter_network_spike_interval_mean: CCTE's Neural Network Formation Assay for Mean Inter-network Spike Interval, Shafer Lab (AID 2284047)
Method in brief: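 Primary rat cortical neurons on 16-electrode MEA wells, exposed from plating day 0 through DIV 12, compound renewed at DIV 5 and 9 media changes. Mean interval between network-spike peaks recorded DIV 5, 7, 9, 12; collapsed as trapezoidal AUC, fitted downward versus DMSO.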

[14] = CCTE_Shafer_MEA_dev_network_spike_number: CCTE's Neural Network Formation Assay for Number of Network Spikes, Shafer Lab (AID 2284048);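 also: synchronized bursts across electrodes counted on days 5 7 9 12 and integrated as AUC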
Method in brief: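 Rat cortical primary cultures on 48-well MEA (16 electrodes/well); continuous exposure DIV 0–12, full medium and treatment exchange DIV 5, 9. Readout: network spike count, AxIS adaptive detection, recordings DIV 5/7/9/12 collapsed to AUC; loss-of-signal fit, DMSO baseline.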

[15] = CCTE_Shafer_MEA_dev_network_spike_peak: CCTE's Neural Network Formation Assay for Mean Number of Electrodes in Network Spike, Shafer Lab (AID 2284049)
Method in brief: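 Network-spike peak electrode count from recordings on days 5, 7, 9 and 12 was combined as trapezoidal area under the curve. Rat cortical cultures were treated continuously from plating, with compound renewed at each feed (DIV 5, 9); fits versus DMSO.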

[16] = CCTE_Shafer_MEA_dev_spike_duration_mean: CCTE's Neural Network Formation Assay for Mean Spike Duration, Shafer Lab (AID 2284051);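 also: mean network spike duration pooled as area under curve over DIV 5 to 12 recordings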
Method in brief: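 Primary rat cortical neurons on 16-electrode MEA wells (PEI-coated, laminin in plating drop), exposed from plating through DIV 12 with compound renewed at DIV 5 and 9. Mean network-spike duration recorded DIV 5, 7, 9, 12; trapezoidal AUC across days, DMSO baseline.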

[17] = CCTE_Shafer_MEA_dev_network_spike_duration_std: CCTE's Neural Network Formation Assay for Standard Deviation of Network Spike Duration, Shafer Lab (AID 2284052);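 also: area under curve of spike duration SD across recording days 5 to 12; hits are decreases in network spike duration SD versus DMSO vehicle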
Method in brief: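 Primary rat cortical neurons on PEI-coated 16-electrode MEA wells, exposed from plating day 0 through day 12 with compound renewed at DIV 5 and 9. Network spike duration SD recorded on days 5, 7, 9, 12, collapsed as trapezoidal AUC; loss-of-signal fit versus DMSO.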

[18] = CCTE_Deisenroth_AIME_384WELL_CTox_Active: Cytotoxicity Assessment (CTOX) in CCTE's 384-well Estrogen Receptor Transactivation Assay with AIME metabolic competence (metabolism positive), Deisenroth Lab (AID 2284037; active = hit-call score of the fitted dose curve at least 0.9, where 1 is the maximum;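 also: chemicals first conditioned 2 h by alginate-bound induced rat liver S9 before cells; activity means signal loss indicating cell death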)
Method in brief: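 Chemicals pre-incubated 2 hours with alginate-immobilised phenobarbital/beta-naphthoflavone-induced male Sprague Dawley rat liver S9, then conditioned medium applied 24 hour to VM7Luc4E2 cells. Viability by fluorogenic protease substrate; 10-point series 0.002 - 200 uM.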

[19] = tested on: DIO2 (gene 1734); test: CCTE_GLTED_hDIO2: CCTE's human Deiodinase 2 (DIO2) Inhibition Assay, Great Lakes Toxicology and Ecology Division (GLTED) Lab (AID 2284050; active = hit-call score of the fitted dose curve at least 0.9, where 1 is the maximum)
Method in brief: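 Inhibition is judged by reduced iodide release: uninhibited human DIO2 frees iodide from substrate over 3 h, measured afterward by Sandell-Kolthoff colorimetry. Iodinated chemicals or nitrite, iron and thiocyanate may interfere.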

Measured: AC50

Estrogen receptor (Homo sapiens), sequence (P03372 whole entry, looked up): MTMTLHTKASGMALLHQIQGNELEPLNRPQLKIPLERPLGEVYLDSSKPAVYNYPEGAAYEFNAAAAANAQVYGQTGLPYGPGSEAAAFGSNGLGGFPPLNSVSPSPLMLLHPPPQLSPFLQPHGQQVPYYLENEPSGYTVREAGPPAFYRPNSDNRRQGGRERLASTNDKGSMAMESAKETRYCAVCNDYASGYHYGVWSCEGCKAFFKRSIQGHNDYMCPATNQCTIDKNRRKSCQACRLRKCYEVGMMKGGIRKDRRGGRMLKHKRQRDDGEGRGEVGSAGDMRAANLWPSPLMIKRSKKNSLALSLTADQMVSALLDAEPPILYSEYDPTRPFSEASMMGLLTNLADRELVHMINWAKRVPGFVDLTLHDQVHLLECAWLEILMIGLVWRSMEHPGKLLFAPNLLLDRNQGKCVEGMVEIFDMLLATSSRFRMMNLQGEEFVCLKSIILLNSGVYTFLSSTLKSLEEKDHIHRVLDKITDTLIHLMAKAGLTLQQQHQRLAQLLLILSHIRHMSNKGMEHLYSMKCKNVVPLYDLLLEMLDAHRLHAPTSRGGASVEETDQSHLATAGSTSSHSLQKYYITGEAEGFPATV

C[Si]1(C)O[Si](C)(C)O[Si](C)(C)O[Si](C)(C)O1
not listed: [18] | [19]
inactive: all other assays above

C=CCc1ccc(O)c(OC)c1
not listed: [19]
inactive: all other assays above

CCOc1ccc2c(c1)C(C)=CC(C)(C)N2
inactive: [18] | [4] | [5]
active: [1] 34.5 µM

C[C@]12C=CC(=O)C=C1CC[C@@H]1[C@@H]2C(=O)C[C@@]2(C)[C@H]1CC[C@]2(O)C(=O)CO
inactive: [1] | [18] | [4] | [5] | [7]

CCNc1cccc(C)c1
inactive: [1] | [4] | [5] | [7]

CNC(=O)[C@H]1O[C@@H](n2cnc3c(NCc4cc(Cl)ccc4OCc4cc(C)no4)ncnc32)[C@H](O)[C@@H]1N
inactive: [1] | [18] | [4] | [7]

OC[C@@H](O)[C@@H](O)[C@H](O)[C@H](O)CO
not listed: [1] | [4] | [5] | [7] | [18] | [19]
inactive: all other assays above

CC(C)c1ccc(C(=O)N=C(N)N)cc1S(C)(=O)=O
not listed: [1] | [4] | [5] | [7] | [18] | [19]
inactive: all other assays above

CC1=C(/C=C/C(C)=C/C=C/C(C)=C/CO)C(C)(C)CCC1
inactive: [1] | [4] | [5] | [7]
active: [19] 47 µM

Cc1ccc(C(C)C)c(O)c1
inactive: [1] | [4] | [7]

CCCCCCCCCCCCCO
inactive: [19]

COc1ccc(C)cc1N
inactive: [1] | [4] | [7]

CC=Cc1ccc(O)c(OC)c1
active: [19] 68 µM

CCCCCCCC=O
active: [1] 27.9 µM | [4] 25.7 µM | [7] 15.6 µM

CCCCCCC(=O)OCC
inactive: [1] | [4] | [7]

Nc1ccc2c(c1)C(=O)c1ccccc1C2=O
active: [1] 72.1 µM | [4] 11.2 µM | [7] 3.51 µM
inactive: [18]

FC(F)(F)C(F)(F)C(F)(F)C(F)(F)C(F)(F)C(F)(F)CCI
not listed: [1] | [4] | [5] | [7] | [18] | [19]
inactive: all other assays above

CNCc1cc(F)ccc1Oc1ccc(Cl)c(Cl)c1
active: [5] 19.8 µM
inactive: [1] | [18] | [7]

Cc1ccc2ncccc2c1
inactive: [1] | [18] | [4] | [7]

CCCCC(CC)COC(=O)CC(C(=O)OCC(CC)CCCC)S(=O)(=O)O (stereo unspecified)
active: [19] 85.1 µM

CCCCCC(=O)O
inactive: [1] | [4] | [5] | [7]

CCCCCCCCCCO
inactive: [1] | [18] | [4] | [7]

COc1cc(-c2nc(NC(=O)c3cc4cc(C)cc(C)c4n3CC(=O)O)sc2CCC2CCCCC2)c(OC)cc1Cl
inactive: [19]

Cc1ccc(C)c(C)c1
inactive: [4] | [7]

CC1(C)CC(N=C=O)CC(C)(CN=C=O)C1 (stereo unspecified)
inactive: [1] | [4] | [7]

Clc1cc(Cl)c(Cl)cc1Cl
inactive: [1] | [4] | [7]

CN[C@H]1CC[C@@H](c2ccc(Cl)c(Cl)c2)c2ccc(S(N)(=O)=O)cc21
active: [19] 49.3 µM
